The values below come from the supplement of paper PMC8728848.

Assay in all cases: glycan array binding signal (z-score within array); higher = stronger binding
Common to all, as to conditions: glycan notation: IUPAC condensed, linker removed

Experiment [1] concerns the target Fuc(a1-2)Gal(b1-4)GlcNAc(b1-2)Man(a1-3)[Fuc(a1-2)Gal(b1-4)GlcNAc(b1-2)Man(a1-6)]Man(b1-4)GlcNAc(b1-4)GlcNAc. In short, it runs like this: (§1)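 Glycan array binding is given as a within-array Z-score, which can be read as non-binding when negative. The arrays, 3228 of them, came from the Consortium for Functional Glycomics database and were retained only where the protein sequence was available. Z-scores were averaged across arrays of the same protein sequence at different concentrations or buffers and across linkers.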

The target in experiment [2] is Fuc(a1-2)Gal(b1-4)GlcNAc(b1-6)GalNAc. The method in brief: as §1
In a further experiment the target is Fuc(a1-2)Gal6S(b1-4)Glc. The method in brief:
as §1

Experiment [3] deals with Fuc(a1-2)Gal6S(b1-4)Glc6S. In short, it runs like this:
as §1

For experiment [4], the target named is Fuc(a1-2)[Gal(a1-3)]Gal(b1-4)GlcNAc(b1-2)Man(a1-3)[Fuc(a1-2)[Gal(a1-3)]Gal(b1-4)GlcNAc(b1-2)Man(a1-6)]Man(b1-4)GlcNAc(b1-4)GlcNAc. The method in brief:
as §1

Experiment [5] addresses Fuc(a1-2)[Gal(a1-3)]Gal(b1-4)GlcNAc(b1-3)[Fuc(a1-2)[Gal(a1-3)]Gal(b1-4)GlcNAc(b1-6)]GalNAc. In short, it runs like this:
as §1

Experiment [6] concerns the target Fuc(a1-2)[Gal(a1-3)]Gal(b1-4)GlcNAc(b1-6)GalNAc. The method in brief:
as §1

The target in experiment [7] is Fuc(a1-2)[Gal(a1-4)]Gal(b1-4)GlcNAc. The method in brief: as §1
The target in experiment [8] is Fuc(a1-2)[GalNAc(a1-3)]Gal. The method in brief: as §1
Experiment [9] concerns the target Fuc(a1-2)[GalNAc(a1-3)]Gal(b1-4)Glc. In short, it runs like this: as §1
The target in experiment [10] is Fuc(a1-3)[Gal3S(b1-4)]GlcNAc. In short, it runs like this:
as §1

Experiment [11] addresses Fuc(a1-3)[GalNAc(b1-4)]GlcNAc. The method in brief: as §1
For a further experiment, the target named is Gal(a1-3)Gal(b1-4)Glc. In short, it runs like this:
as §1

A further experiment deals with Gal(a1-3)GalNAc. In short, it runs like this: as §1
The target of experiment [12] is Gal(a1-4)Gal(b1-4)GlcNAc(b1-3)Gal(b1-4)Glc. The method in brief:
as §1

The target in a further experiment is Gal(b1-3)Gal. In short, it runs like this:
as §1

Experiment [13] concerns the target Gal(b1-3)[Fuc(a1-4)]GlcNAc(b1-6)GalNAc. In short, it runs like this: as §1
In experiment [14] the target is Gal(b1-4)GlcNAc(b1-2)Man(a1-3)[Gal(b1-4)GlcNAc(b1-2)Man(a1-6)][Gal(b1-4)GlcNAc(b1-4)]Man(b1-4)GlcNAc(b1-4)[Fuc(a1-6)]GlcNAc. In short, it runs like this:
as §1

Experiment [15] addresses Gal(b1-4)GlcNAc(b1-2)[Gal(b1-4)GlcNAc(b1-4)]Man(a1-3)[Gal(b1-4)GlcNAc(b1-2)Man(a1-6)]Man(b1-4)GlcNAc(b1-4)GlcNAc. The method in brief:
as §1

For experiment [16], the target named is Gal(b1-4)GlcNAc(b1-3)Gal(b1-4)GlcNAc(b1-2)Man(a1-3)[Gal(b1-4)GlcNAc(b1-3)Gal(b1-4)GlcNAc(b1-2)Man(a1-6)]Man(b1-4)GlcNAc(b1-4)[Fuc(a1-6)]GlcNAc. In short, it runs like this: as §1
Another experiment concerns the target Gal(b1-4)GlcNAc6P. The method in brief:
as §1

Another experiment has as its target Gal6S(b1-4)Glc. In short, it runs like this: as §1
The target in a further experiment is GalNAc(b1-4)GlcNAc6S. In short, it runs like this:
as §1

A further experiment deals with GlcA(b1-6)Gal. The method in brief: as §1

This excerpt belongs to a sample that is enriched for the strongest signals.

B1: Thrombomodulin Lectin (Mus musculus) (protein)
chain: LSALAKLQPTGSQCVEHECFALFQGPATFLDASQACQRLQGHLMTVRSSVAADVISLLLSQSSMDLGPWIGLQLPQGCDDPVHLGPLRGFQWVTGDNHTSYSRWARPNDQTAPLCGPLCVTVSTATEAAPGEPAWEEKPCETETQGFLCEFYFTASCRVDPIPVREDTKEEEGAGEPPVSPTPGSPTGPPSARPVLDEPRVPITQNPCPPLKECPPCAAPDLEGGPSVFIFPPKIKDVLMISLSPMVTCVVVDVSEDDPDVQISWFVNNVEVHTAQTQTHREDYNSTLRVVSALPIQHQDWMSGKAFACAVNNRALPSPIEKTISKPRGPVRAPQVYVLPPPAEEMTKKEFSLTCMITGFLPAEIAVDWTSNGRTEQNYKNTATVLDSDGSYFMYSKLRVQKSTWERGSLFACSVVHEGLHNHLTTKTISRSLGK
With B1, the “glycan array binding signal (z-score)” value in experiment [1] was determined as 0.621; in [2], 2.73; in the experiment with Fuc(a1-2)Gal6S(b1-4)Glc, 2.72; in experiment [3], 0.784; in experiment [4] it was 2.81; in experiment [5] it was 2.22. Besides, the “glycan array binding signal (z-score)” value is 0.082 in experiment [6]; 0.651 in [7]; 0.693 in experiment [8]; -0.508 in experiment [9]; -0.275 in experiment [10]; 0.174 in experiment [11]. The “glycan array binding signal (z-score)” value in the experiment with Gal(a1-3)Gal(b1-4)Glc is 0.642; with Gal(a1-3)GalNAc, -0.598; in [12], 0.021; in the experiment with Gal(b1-3)Gal it was 2.2; in experiment [13], -0.03; in experiment [14], 0.267. Besides, the “glycan array binding signal (z-score)” value in experiment [15] was 2.75; in experiment [16], 1.18; with Gal(b1-4)GlcNAc6P, 2.7; in the experiment with Gal6S(b1-4)Glc it was -1.09; in the experiment with GalNAc(b1-4)GlcNAc6S, 0.18; with GlcA(b1-6)Gal it was 1.32.
